Consider five molecules from PubChem BioAssay (NCATS).

Results filed as inconclusive are left out. The source made the active and inactive calls. Calls come from the whole dose curve; as a rule, active = well fitted cell-killing curve with a large enough effect; inconclusive = small, poorly fitted or top-dose-only effect, or effect the other way; inactive = flat fitted curve, though single readings scatter.

Common to all, as to experiment: Primary qHTS to identify gynecologic anti-cancer compounds using libraries of approved drugs and bioactive compounds (AID 1345084); note: nearly all actives have a fitted effect of over 55% in size
In general terms: In qHTS, concentration-response curves come from the screen itself.

In one assay the test system is C33A. The following applies: Gynecologic cancer cell panel viability, ATPlite luminescence, 48 h; series mostly up to 57.5 µM. An outline of the steps: (§1)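 Cytotoxicity screen measuring ATP content by luciferase luminescence. Each compound is applied at five concentrations for 48 h at 37 C with 5% CO2.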
On the technique in general: Cellular ATP, detected with luciferase, serves as a proxy for viable cell number.

For a further assay, the system named is CAOV3. Conditions: Gynecologic cancer cell panel viability, ATPlite luminescence, 48 h; series mostly up to 57.5 µM. The gist of the method:
as §1

The subject of the next assay is CASKI. Conditions: Gynecologic cancer cell panel viability, ATPlite luminescence, 48 h; series mostly up to 57.5 µM. The gist of the method:
as §1

A further assay has as its system Es-2. Conditions: Gynecologic cancer cell panel viability, ATPlite luminescence, 48 h; series mostly up to 57.5 µM. The gist of the method: as §1
Another assay relates to HeLa. Conditions: Gynecologic cancer cell panel viability, ATPlite luminescence, 48 h; series mostly up to 57.5 µM. An outline of the steps: as §1
The next assay deals with Hek293T. The following applies: Gynecologic cancer cell panel viability, ATPlite luminescence, 48 h, control line for the selectivity index; series mostly up to 57.5 µM. The gist of the method:
as §1

The test system of a further assay is JEG-3. Conditions: Gynecologic cancer cell panel viability, ATPlite luminescence, 48 h; series mostly up to 57.5 µM. An outline of the steps:
as §1

The test system of a further assay is OV90. The following applies: Gynecologic cancer cell panel viability, ATPlite luminescence, 48 h; series mostly up to 57.5 µM. The gist of the method:
as §1

Another assay deals with PA-1. Conditions: Gynecologic cancer cell panel viability, ATPlite luminescence, 48 h; series mostly up to 57.5 µM. An outline of the steps: as §1
The next assay relates to SKOV3. Conditions: Gynecologic cancer cell panel viability, ATPlite luminescence, 48 h; series mostly up to 57.5 µM. An outline of the steps: as §1
The next assay relates to Tov-21-G. The following applies: Gynecologic cancer cell panel viability, ATPlite luminescence, 48 h; series mostly up to 57.5 µM. An outline of the steps:
as §1

The subject of the next assay is Tov112D. Conditions: Gynecologic cancer cell panel viability, ATPlite luminescence, 48 h; series mostly up to 57.5 µM. An outline of the steps: as §1
Potency is the fitted concentration of half-maximal effect.

Consider `CC(=O)NC1C(OC(C)(C)C2CCC3(C)C=C(C4CCC5C4(C)CC(O)C4OC(C(C)(C)O)CCC45C)CCC3O2)OC(CO)C(O)C1O` (stereo not given), for which the Potency result in the assay with C33A, in the assay with CAOV3, in the assay with CASKI, with Es-2, in the assay with HeLa and with Hek293T was “inactive” each time. Moreover, the Potency entry in the assay on JEG-3, in the assay with OV90, in the assay on PA-1, with SKOV3, in the assay with Tov-21-G and in the assay with Tov112D was “inactive” in each case.

With `CC(=O)O[C@@H](CO[C@@H]1O[C@H](CO)[C@H](O)[C@H](O)[C@H]1O)[C@]1(C)C=C2CC[C@@H]3C(C)(C)[C@@H](O)CC[C@@]3(C)[C@@H]2CC1`, the Potency result with C33A, in the assay with CAOV3, with CASKI, with Es-2, in the assay on HeLa and in the assay with Hek293T was “inactive” in each case. In addition, the Potency result in the assay with JEG-3, in the assay with OV90, with PA-1, in the assay with SKOV3, in the assay on Tov-21-G and with Tov112D was “inactive” in each case.

Regarding `CC1CC(=O)C2=C(CCC3(O)C(O)c4c(O)cccc4C(=O)C23O)C1` (stereo not given), the Potency entry in the assay with C33A, with CAOV3, with CASKI, in the assay on Es-2, with HeLa and in the assay on Hek293T was “inactive” in each case. Also, the Potency entry in the assay with JEG-3, in the assay with OV90, with PA-1, in the assay with SKOV3, with Tov-21-G and with Tov112D was “inactive” each time.

For the molecule `OC[C@H]1O[C@@H](OCCc2ccccc2)[C@H](O[C@@H]2OC[C@](O)(CO)[C@H]2O)[C@@H](O)[C@@H]1O`, the Potency result in the assay with C33A, in the assay with CAOV3, in the assay with CASKI, in the assay on Es-2, with HeLa and in the assay on Hek293T was “inactive” each time. The Potency result with JEG-3, with OV90, with PA-1, in the assay on SKOV3, in the assay with Tov-21-G and in the assay on Tov112D was “inactive” in each case.

On to `Nc1ncnc2c1nc(N)n2[C@@H]1O[C@H](CO)[C@@H](O)[C@H]1O`, for which the Potency was 3.55 µM (active) with C33A; 1.26 µM (active) in the assay with CAOV3; 3.16 µM (active) with CASKI; 3.16 µM (active) in the assay with Es-2; 5.01 µM (active) in the assay with HeLa; 7.94 µM (active) with Hek293T. The Potency with JEG-3 was 15.8 µM (active); in the assay on OV90 it was 3.55 µM (active); in the assay on PA-1 it was 4.47 µM (active); with SKOV3, 3.16 µM (active); in the assay with Tov-21-G, 3.16 µM (active); in the assay with Tov112D, 3.55 µM (active).
